PLCb3 inh = human PLC-beta3 inhibitors, primary screen, biochemical, fluorescence | Purified PLC-beta3, fluorogenic substrate | inhibition, % at 12.2 µM | 370,000 tested, 0.18% active | AID 720704, 2013; in the data active means inhibition above about 11%
GC-A act = GC-A stimulated cGMP production enhancers – HEK293 GC-A cells, cGMP TR-FRET, EC30 ANP, primary screen; 370,000 tested, 0.14% active; activation, % at 10 µM; 0% at EC30 ANP, 100% saturating ANP; in the data active means activation above about 40%
Rce1 inh = yeast Rce1p protease inhibitors, primary screen, biochemical, fluorescence, cell-free homogeneous. CAAX prenyl protease 2 (Saccharomyces cerevisiae (strain ATCC 204508 / S288c)), Q03530. yeast membranes, quenched prenylated peptide cleavage fluorescence. calls only. 290,000 tested, 0.27% active. AID 2563, 2010;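 active means fall in fluorescence gain of 50% or more versus controls, with final raw signal at or below 3038400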
NPR2 activator = human GC-B receptor activators, primary screen, HEK293 GC-B cells, cGMP TR-FRET, EC30 CNP. Atrial natriuretic peptide receptor 2 (Homo sapiens), P20594. 0% at EC30 CNP, 100% saturating CNP. activation, % at 10 µM. 370,000 tested, 0.11% active. AID 1920062, 2024;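 active means activation at 10 µM reaching about 35% in either raw or pattern-adjusted values, limit read from the data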
PLCg1 inh = PLC-gamma1 enzyme inhibitors, primary screen, biochemical, fluorescence, purified enzyme | 1-phosphatidylinositol 4,5-bisphosphate phosphodiesterase gamma-1 (Homo sapiens), P19174 | fluorogenic substrate | inhibition, % at 12.2 µM | AID 720700, 2013 | 370,000 tested, 0.84% active; in the data active means inhibition above about 9.5%
Target sequence (P19174 whole entry, looked up): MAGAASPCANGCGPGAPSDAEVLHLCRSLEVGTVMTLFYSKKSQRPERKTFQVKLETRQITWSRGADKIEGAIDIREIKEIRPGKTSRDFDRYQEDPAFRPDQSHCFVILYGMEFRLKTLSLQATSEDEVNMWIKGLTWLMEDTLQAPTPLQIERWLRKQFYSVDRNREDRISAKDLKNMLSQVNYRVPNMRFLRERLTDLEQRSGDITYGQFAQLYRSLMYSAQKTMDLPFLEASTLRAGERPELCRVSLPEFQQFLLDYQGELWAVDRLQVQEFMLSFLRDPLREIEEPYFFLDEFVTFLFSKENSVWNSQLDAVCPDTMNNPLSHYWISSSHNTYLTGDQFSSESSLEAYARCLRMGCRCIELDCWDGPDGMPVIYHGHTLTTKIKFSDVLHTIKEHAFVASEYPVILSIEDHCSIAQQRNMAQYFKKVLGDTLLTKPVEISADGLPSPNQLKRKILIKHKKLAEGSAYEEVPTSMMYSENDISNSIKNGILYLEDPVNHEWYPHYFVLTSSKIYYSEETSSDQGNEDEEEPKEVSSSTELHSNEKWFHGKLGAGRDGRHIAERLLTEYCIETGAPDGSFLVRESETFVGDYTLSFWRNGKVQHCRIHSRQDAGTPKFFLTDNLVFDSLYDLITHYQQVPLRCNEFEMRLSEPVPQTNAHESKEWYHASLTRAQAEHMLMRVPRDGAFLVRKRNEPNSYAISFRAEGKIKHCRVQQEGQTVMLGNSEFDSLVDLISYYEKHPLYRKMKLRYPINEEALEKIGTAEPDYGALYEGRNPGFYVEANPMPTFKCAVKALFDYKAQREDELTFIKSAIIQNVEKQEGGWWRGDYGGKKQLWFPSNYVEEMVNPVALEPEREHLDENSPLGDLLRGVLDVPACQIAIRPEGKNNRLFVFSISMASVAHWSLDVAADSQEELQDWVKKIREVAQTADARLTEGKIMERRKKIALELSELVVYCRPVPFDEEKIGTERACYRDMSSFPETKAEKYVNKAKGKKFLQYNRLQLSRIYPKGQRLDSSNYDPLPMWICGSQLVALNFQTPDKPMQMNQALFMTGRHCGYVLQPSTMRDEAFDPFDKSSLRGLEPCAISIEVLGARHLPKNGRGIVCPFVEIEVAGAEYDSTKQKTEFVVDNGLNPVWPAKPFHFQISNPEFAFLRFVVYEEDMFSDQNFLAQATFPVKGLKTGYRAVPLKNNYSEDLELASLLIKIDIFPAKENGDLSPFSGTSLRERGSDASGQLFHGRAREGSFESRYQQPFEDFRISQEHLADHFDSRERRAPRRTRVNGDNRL
PfM18AAP inh-1 = PfM18AAP inhibitors, malaria aminopeptidase, primary screen, biochemical, QFRET, recombinant enzyme | H-Glu-NHMec fluorogenic cleavage | inhibition, % at 7.35 µM | 290,000 tested, 1.2% active | AID 1822, 2009;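 active means inhibition above the campaign mean inhibition over all tested compounds plus 3 SD, cut at about 28% in these data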
PfM18AAP inh-2 = PfM18AAP inhibitors, malaria aminopeptidase, confirmation, biochemical, QFRET, recombinant enzyme, triplicate; AID 2170, 2009; inhibition, % at 7.35 µM; shares compounds with PfM18AAP inh-1; H-Glu-NHMec fluorogenic cleavage; 2,400 tested, 28% active;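 active means mean inhibition over replicate wells above the hit cutoff set for the earlier primary screen, cut at about 29% in these data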
CTSL1 counter = cathepsin L1 inhibitors, retest, confirmation, counter-screen for PFM18AAP inhibitor project, biochemical, QFRET, triplicate. AID 2178, 2009. shares compounds with PfM18AAP inh-1. 2,400 tested, under 10 active. purified cathepsin L1, Z-Leu-Arg-MCA fluorescence. inhibition, % at 5.96 µM;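 active means average inhibition across replicates above the hit cutoff set in the earlier primary screen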
Hits are given with their value; i = inactive; nt = not tested or not shown; + = active, no number. The list is not random: actives were taken first. Their share in the collection is about 2.2%.

SMILES	PLCb3 inh	GC-A act	Rce1 inh	NPR2 activator	PLCg1 inh	PfM18AAP inh-1	others
S=P(Nn1cnnc1)(c1ccccc1)c1ccccc1	i	i	i	i	i	44	PfM18AAP inh-2=49;CTSL1 counter=i
CN1C(=O)[C@@]23C[C@]4(c5c[nH]c6ccccc56)c5ccccc5N(S(=O)(=O)c5ccccc5)[C@@H]4N2C(=O)[C@@H]1SS3	i	i	nt	i	i	nt
CC(C)C(NC(=O)OCc1ccccc1)P(=O)(Oc1ccccc1)Oc1ccccc1 (stereo unspecified)	i	i	nt	i	i	nt
COC(=O)c1nc(-c2ccc3c(n2)C(=O)C(N)=C(OC)C3=O)c(N)c(-c2ccc(OC)c(OC)c2O)c1C	i	i	i	i	i	32
C(#CCN1CCOCC1)COC/C=C/c1ccccc1	i	i	i	i	i	31
O=[N+]([O-])c1cc(S(=O)(=O)c2ccc(O)c([N+](=O)[O-])c2)ccc1O	i	i	i	i	35	i
CCN(CC)c1ccc(N=Cc2c(O)n(-c3ccccc3)c(=O)[nH]c2=O)cc1	i	i	i	i	i	i
C=CCN1CC[C@]23c4c5ccc(O)c4O[C@H]2C(=O)CC[C@@]3(O)[C@H]1C5	i	i	i	i	i	i
O=C(O)c1cc2ccccc2n1C1CCN(Cc2ccccc2)CC1	i	i	nt	i	i	nt
C/C(=N\NP(=S)(c1ccccc1)c1ccccc1)c1ccc(O)cc1O	i	i	i	i	i	i
COC(=O)C1=C(c2ccc(OCc3ccccc3)c(F)c2)C[C@@H]2CC[C@H]1N2C	i	i	nt	i	13	nt
CC1=C[C@@H]2c3cccc4[nH]cc(c34)C[C@H]2N(C)C1	i	i	i	i	i	48	PfM18AAP inh-2=i;CTSL1 counter=i
CCCCCCn1c(N)c(C(=O)NCCN2CCOCC2)c2nc3ccccc3nc21	i	i	i	36	i	i
CC[n+]1c(/C=C/N(C)c2ccccc2)sc2ccc(Cl)cc21	i	i	i	i	i	36	PfM18AAP inh-2=i;CTSL1 counter=i
CO[C@H]([C@H](C)/C=C/N(C)C=O)[C@@H](C)C(=O)CC[C@H](C)[C@H](O)[C@H](C)[C@H]1OC(=O)/C=C/C(C)=C/[C@H](O)[C@H](OC)C[C@@H]2C=CC[C@@H](C[C@H](OC)[C@@H](CO)[C@@H](OC)C[C@@H](OC)[C@@H]1C)O2	i	i	nt	i	i	nt
C=CCN1CCc2cccc3c2[C@H]1Cc1ccc(O)c(O)c1-3	i	i	i	i	i	62	PfM18AAP inh-2=56;CTSL1 counter=i
C=CCn1c(O)c(C(C)=Nc2ccc(N(CC)CC)cc2)c(=O)[nH]c1=O	i	i	i	i	i	29
CN(C)CCNC(=O)c1cccn(Cc2cc(C(F)(F)F)cc(C(F)(F)F)c2)c1=O	i	i	+	i	i	i
CC1=C(C(=O)O)N2C(=O)C(NC(=O)Cc3ccccc3)C2SC1 (stereo unspecified)	i	i	i	i	i	48	PfM18AAP inh-2=i;CTSL1 counter=i
O=c1[nH]c(=S)[nH]c(O)c1/C=C1/C=c2ccccc2=N1	i	i	i	i	i	44	PfM18AAP inh-2=59;CTSL1 counter=i
Cc1cccc2c1=NC(=O)/C(=C/c1c(O)[nH]c(=O)[nH]c1=O)C=2	i	i	i	i	i	i
C=CCn1c(O)c(C(CC)=Nc2ccc(NC(C)=O)cc2)c(=O)[nH]c1=O	i	i	i	i	i	i
COc1ccc2nc(-c3ccc(CN4CCC(n5nnc6ccccc65)CC4)cc3)c(-c3ccccc3)nc2c1	i	i	nt	i	i	nt
COc1cc(/C=C/[N+](=O)[O-])ccc1O	i	i	i	i	i	29
Oc1ccc(/C=N/NP(=S)(c2ccccc2)c2ccccc2)cc1O	i	i	nt	i	i	38	PfM18AAP inh-2=i;CTSL1 counter=i
SMILES	PLCb3 inh	GC-A act	Rce1 inh	NPR2 activator	PLCg1 inh	PfM18AAP inh-1	others
CCN(CC)c1ccc(N=Cc2c(O)[nH]c(=O)[nH]c2=O)cc1	i	i	i	i	i	44	PfM18AAP inh-2=i;CTSL1 counter=i
CC(C(=O)c1ccc(Cl)cc1Cl)n1cncn1 (stereo unspecified)	i	i	i	i	i	65	PfM18AAP inh-2=54;CTSL1 counter=i
Oc1ccc(/C=N/NP(=S)(c2ccccc2)c2ccccc2)c(O)c1O	i	i	i	i	i	33	PfM18AAP inh-2=i;CTSL1 counter=i
O=C(O)Cn1cc(/C=C2\C(=O)NC(=O)N(c3ccc(F)cc3)C2=O)c2ccccc21	nt	nt	i	nt	nt	i
Oc1ccccc1/C=N/NP(=S)(c1ccccc1)c1ccccc1	i	i	i	i	i	i
C=CCn1c(O)c(C(C)=Nc2ccc(N(C)C)cc2)c(=O)[nH]c1=O	i	i	i	i	i	30
CC[C@H](C)[C@@H]1OC(=O)[C@H](C(C)C)N(C)C(=O)[C@H](C(C)C)NC(=O)[C@@H](C)[C@@H](CCCC#CBr)OC(=O)[C@H](C(C)C)N(C)C(=O)C2CCCN2C1=O (stereo partly specified)	i	i	nt	i	i	nt
C=CCn1c(O)c(C(CC)=Nc2ccc(N(CC)CC)cc2)c(=O)[nH]c1=O	i	i	+	i	i	29
O=C(CN1C(=O)[C@@H](Cc2c[nH]c3ccccc23)N=C(c2ccccc2)c2ccccc21)NC1CCCCC1	i	i	nt	i	i	nt
NC(Cc1ccccc1)[P+](=O)O (stereo unspecified)	i	i	nt	i	i	nt
NC(=O)Cn1cc(C=C2C(=O)NC(=O)NC2=O)c2ccccc21	i	i	i	i	i	29
CC(C)OCCCNC(=O)c1c(N)n(CC2CCCO2)c2nc3ccccc3nc12 (stereo unspecified)	i	i	+	i	i	i
N#CC1c2ccccc2-n2nncc2CN1C(=O)c1ccc([N+](=O)[O-])o1 (stereo unspecified)	i	i	nt	i	i	nt
C=CCN1C(=O)NC(=O)/C(=C\c2ccc(-c3ccccc3[N+](=O)[O-])o2)C1=O	i	i	i	i	i	i
C[C@H]1CNCCN1c1ccc(N2CC[C@@H](O)C2)c(C#N)c1	i	i	nt	i	i	nt
CC[n+]1c(/C=C/C=C/c2ccc(N(C)C)cc2)sc2ccccc21	i	i	i	i	i	i
Clc1ccc(OCC#CCN2CCOCC2)cc1	i	i	i	i	i	i
O=C(NCCN1CCC2(CC1)C(=O)NCN2c1ccccc1)c1cc(C(F)(F)F)ccc1C(F)(F)F	i	i	nt	i	i	nt

Screening results deposited in PubChem by several laboratories.
